Rows were chosen to be rich in hits. Some 2.6% of all compounds tested hit in one or more screens of this group.
Cruzain Triton = qHTS Assay for Promiscuous and Specific Inhibitors of Cruzain (with detergent) | Cruzipain (Trypanosoma cruzi), P25779 | purified cruzain, Z-FR-AMC fluorescence, 0.01% Triton | Potency, µM, inactives show max response, negative = inhibition, most hits filed as inhibitors | actives 0.43% (n = 200,000);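 further: plate controls were neutral wells for no effect and buffer without enzyme for full effect; nearly all actives have a fitted effect of over 40% in size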
Target sequence (P25779 123-467 limits assumed): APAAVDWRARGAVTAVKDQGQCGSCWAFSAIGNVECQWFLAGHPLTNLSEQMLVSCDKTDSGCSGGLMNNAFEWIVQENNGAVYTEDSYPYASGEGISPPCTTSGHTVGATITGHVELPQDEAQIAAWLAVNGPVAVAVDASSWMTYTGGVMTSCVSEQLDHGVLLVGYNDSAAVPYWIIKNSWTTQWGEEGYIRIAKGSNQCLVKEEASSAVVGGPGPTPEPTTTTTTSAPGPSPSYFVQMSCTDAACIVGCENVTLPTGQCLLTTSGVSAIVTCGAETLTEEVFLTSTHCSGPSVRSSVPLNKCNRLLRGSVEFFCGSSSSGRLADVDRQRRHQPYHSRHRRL
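Enzyme 1.5 nM, Z-FR-AMC 2 uM, NaOAc 100 mM pH 5.5, DTT 5 mM, Triton X-100 0.01%; 15 min RT compound preincubation; kinetic ex360/em450, 60 s delta.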
Cruzain noTriton = qHTS Assay for Promiscuous and Specific Inhibitors of Cruzain (without detergent). Cruzipain (Trypanosoma cruzi), P25779. purified cruzain, Z-FR-AMC fluorescence, no detergent. Potency, µM, for the others: max response, negative = inhibition, usual class: inhibitors. actives 2.3% (n = 200,000);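 further: plate controls were enzyme without inhibitor for no effect and buffer without enzyme for full effect; nearly all actives have a fitted effect of over 40% in size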
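Detergent-free condition (0.00005% Triton X-100) in acetate buffer pH 5.5 with DTT. 1.5 nM enzyme and compound were pre-mixed 15 min, then 2 uM Z-FR-AMC substrate added; reaction progress from fluorescence change between first and third reads (60 s).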
Starred values were filed as active, the others as inactive; ? = inconclusive. The call rests on the fitted dose curve; in most records, active means well fitted curve in the direction sought with a large enough effect; inconclusive means small, poorly fitted or top-dose-only effect, or another doubt; inactive means no such curve, though single readings can be large; an effect the other way counts as inactive or inconclusive. Potency means the concentration at half of the fitted maximal effect.

SMILES | Cruzain Triton | Cruzain noTriton
CC(C)OCCCNC(=O)CCCN1C(=O)CCn2nc(-c3cccn3C)cc21 | 0.2% | ?
COC(=O)c1ccc(CSc2nc3scc(-c4cccs4)c3c(=O)[nH]2)o1 | -7.0% | 15.8µM*
O=C(C(Cc1ccccc1)N1C(=O)c2ccccc2C1=O)N1CCc2ccccc21 (stereo unspecified) | -3.4% | -12.8%
CC(=O)c1cccc(NC(=O)COC(=O)[C@@H](NC(=O)OCc2ccccc2)C(C)C)c1 | 15.8µM* | 25.1µM*
COC(=O)c1sc(NC(=O)COc2cccc3ccccc23)nc1C | 5.2% | ?
CC(C)NC(=S)N/N=C/c1sc(N2CCCCC2)nc1-c1cccs1 | -7.1% | 31.6µM*
CNc1ccc2oc(C[C@H]3O[C@]4(CC[C@H]3C)O[C@H]([C@H](C)C(=O)c3ccc[nH]3)[C@H](C)C[C@H]4C)nc2c1C(=O)O | -12.0% | ?
Cc1cc(S(=O)(=O)Nc2cc3c(cc2N2CCOCC2)n(C)c(=O)n3C)ccc1F | -0.2% | ?
Clc1nc(Cl)nc(Cl)n1 | 9.2% | 5.8%
COc1ccc(/C=C/C(=O)Oc2ccc(/C=N/NC(=O)COc3c(C)cccc3C)cc2)cc1 | 3.2% | 7.94µM*
COc1cc2ccccc2cc1C(=O)N1CCN(c2nc3c(C)cc(C)cc3s2)CC1 | -4.6% | -26.3%
CCOC(=O)C1=C(c2ccccc2)N=c2s/c(=C\c3ccco3)c(=O)n2C1c1cccs1 (stereo unspecified) | -0.7% | ?
CC(=O)NC(CC(C)C)C(=O)NC(Cc1ccccc1)C(N)=O (stereo unspecified) | 3.5% | -0.9%
COc1cc(NC(=O)c2cc(-c3ccco3)on2)c(OC)cc1Cl | 4.5% | 10µM*
CC(=O)C1=C(C)NC(SCC(=O)c2ccc(Cl)c(Cl)c2)=C(C#N)C1c1ccco1 (stereo unspecified) | -20.2% | ?
COc1cc2c(=O)c(C(=O)c3ccc(F)cc3)cn(Cc3cccc(F)c3)c2cc1OC | -3.4% | ?
CCOC(=O)c1cccc(Nc2cc(C)nc(C)n2)c1 | -2.7% | -9.2%
Cc1ccc(NC(=O)Cn2nnc(-c3nc(-c4ccc(Cl)cc4)no3)c2N)cc1C | -9.5% | -14.6%
c1ccc(CN=C2NN=C(c3cc4ccccc4o3)CS2)cc1 | -15.8% | ?
Cc1ccc(CN2C(=O)C3(c4ccccc42)N(c2cccc(C(F)(F)F)c2)C(=O)CS3(=O)=O)cc1 (stereo unspecified) | -8.9% | 12.6µM*
ClC1=C(Cl)C(Cl)(Cl)C(Cl)=C1Cl | -4.6% | -2.2%
Cc1ccc(Nc2sc(C(=O)c3ccccc3)c(N)c2S(=O)(=O)c2ccccc2)cc1Cl | -5.0% | 3.98µM*
COc1ccc2nc(NC(=O)Cc3cccs3)sc2c1 | 0.3% | -13.2%
COc1ccc2[nH]c(=O)c(CN(C(=O)c3cccc(Cl)c3)c3ccccc3C)cc2c1 | -0.3% | -21.5%
CNc1nc(-c2ccccc2)nc(-c2ccccc2)c1C#N | -2.0% | 7.94µM*
SMILES | Cruzain Triton | Cruzain noTriton
CC(C)c1ccc(C2Sc3ccccc3NC3=C2C(=O)c2ccccc23)cc1 (stereo unspecified) | -3.9% | 10µM*
CC1CCn2c(nc3cc(C(=O)NCCc4ccccc4)ccc32)C1 (stereo unspecified) | 2.7% | -15.9%
O=C(NCc1ccc(Cl)cc1)c1cc(S(=O)(=O)N2CCCCC2)c[nH]1 | ? | 20µM*
COc1ccc(Nc2sc(C(=O)c3ccccc3)c(N)c2C(=O)Nc2cc(C)ccc2C)c(OC)c1 | -1.1% | 10µM*
Cc1ccc(N(CC(=O)N/N=C/c2ccc(OC3CSC3)cc2)S(=O)(=O)c2ccccc2)c(C)c1 | -4.9% | 15.8µM*
CC(C)(C)NC(=O)COC(=O)CNC(=O)c1cc(Cl)cc([N+](=O)[O-])c1 | 25.1µM* | 20µM*
O=C(NCCc1ccccc1)c1ccc2c(c1)CCN2S(=O)(=O)c1ccccc1 | -5.1% | -3.8%
Cc1ccc(NC(=O)Cn2cnc3sc(C(=O)O)c(C)c3c2=O)cc1Cl | 0.0063µM* | 5.5%
CC(NC(=O)c1cccc(NC(=O)c2nsc3ccccc23)c1)c1ccccc1 (stereo unspecified) | -2.6% | -26.8%
Cc1cc(C)c(Nc2cc(S(=O)(=O)O)c(N)c3c2C(=O)c2ccccc2C3=O)c(C)c1 | 25.1µM* | ?
CC(C)C[C@@H](CC(=O)N[C@@H](CCC(=O)O)CC(=O)O)NC(=O)[C@@H]1CCCC[C@H]1NC(=O)C[C@H](CCCN)NC(=O)C[C@H](CO)NC(=O)[C@@H]1CCCC[C@H]1N | 2.6% | 10.8%
Cc1cccc(Nc2nnc(SCC(=O)Nc3cccc(S(=O)(=O)N4CCCCC4)c3)s2)c1 | -2.8% | 12.6µM*
Cc1ccc(NC(=O)Cn2cnc3sc(C(=O)NCCN(C)C)c(C)c3c2=O)cc1Cl | -6.7% | 3.3%
O=C(Nc1ccc(Cl)cc1)Nc1nnc(CSCc2ccccc2Cl)s1 | -1.3% | 6.31µM*
COc1cc(C)ccc1S(=O)(=O)N1CCN(C23CC4CC(CC(C4)C2)C3)CC1 | -1.9% | -2.7%
Cc1c2cnn(CC(=O)NCCc3ccccc3)c(=O)c2c(C)n1Cc1ccccc1 | -0.5% | -13.7%
Cc1ccc2nc(-c3cc(N)cc(N)c3)oc2c1 | -1.5% | ?
Cc1csc(NC(=O)/C=C/c2ccc3c(c2)OCO3)n1 | -9.0% | -13.8%
O=C(O)Cc1sc(Nc2ccccc2)nc1-c1ccccc1 | -17.5% | -24.7%
O=P1(O)Oc2c(c(-c3ccccc3)cc3ccc4ccccc4c23)-c2c(-c3ccccc3)cc3ccc4ccccc4c3c2O1 | 25.1µM* | -3.8%
CCCCNc1cc(C)nc(NCc2ccccc2)n1 | 3.7% | 4.5%
CC(=O)Oc1oc(-c2ccccc2)nc1/C=N/c1ccccn1 | 14.1µM* | 12.6µM*
CCOC(=O)c1c(C#N)c(SCC(=O)Nc2ccc(OC)cc2)nc2c1CN(CC)CC2 | -2.6% | 25.1µM*
C=CCn1c(SCC(=O)N2CCc3ccccc3C2)nnc1-c1ccncc1 | -2.2% | -2.8%
CC(C)c1ccc(CN(Cc2ccco2)c2cnc(S(C)(=O)=O)nc2C(=O)Nc2ccc(F)cc2)cc1 | -2.5% | 15.8µM*
SMILES | Cruzain Triton | Cruzain noTriton
COc1cc(/C=C(\NC(C)=O)C(=O)Nc2cccc(O)c2)ccc1OC(C)=O | -5.3% | 5.7%
Cc1ccc2c(c1)C1CCCC3C1N2CC(=O)N3Cc1ccccc1 (stereo unspecified) | -3.8% | 12.6µM*
COc1ccc(O)c(/C=N/NC(=O)c2ccc(CSc3nc(C)cc(C)n3)cc2)c1 | -3.8% | 7.3%
CC(C)NC[C@@H](O)COc1ccccc1-n1cccc1 | -0.1% | -1.3%
CCC1(C)Cc2nc3[nH]c(=S)n(-c4ccc(C)cc4)c(=O)c3cc2CO1 (stereo unspecified) | 0.7% | 20µM*
Cc1cc(NC(=O)CSc2nc(C(C)C)nc3sc(C)c(C)c23)no1 | 1.4% | 10.6%
CCC(C(=O)NC1CCCC1)N(C(=O)Cn1nnc(-c2cccs2)n1)c1cnc2ccccc2c1 (stereo unspecified) | 0.3% | 6.8%
Cc1ccc(OCC(=O)NC(=S)Nc2ccc(Br)c(C)n2)cc1 | 4.1% | 15.8µM*
CC1CCCN(CCCNC(=O)c2cc(Sc3ccc(F)cc3)nc3ccccc23)C1 (stereo unspecified) | 1.1% | -3.8%
Cc1cccc(CSc2nc3sc(C)c(C)c3c(=O)n2Cc2ccco2)c1 | 4.1% | ?
CCN(CC)c1nc2c(S(=O)(=O)c3ccccc3)nnn2c2ccc(Cl)cc12 | -6.0% | -16.5%

Assay outcomes from PubChem.
